Screens: PubChem BioAssay, National Center for Advancing Translational Sciences (NCATS)
A selection: hits, their analogues and other compounds. The true share with any hit is near 4.2%.
VDR inh: blocks the human vitamin D receptor. Potency, µM, actives largely listed as inhibitors. P11473. hit rate 0.93% among 400,000. AID 504847. VDR-SRC2-3 peptide fluorescence polarization, 2 h
Target sequence (P11473 whole entry, looked up): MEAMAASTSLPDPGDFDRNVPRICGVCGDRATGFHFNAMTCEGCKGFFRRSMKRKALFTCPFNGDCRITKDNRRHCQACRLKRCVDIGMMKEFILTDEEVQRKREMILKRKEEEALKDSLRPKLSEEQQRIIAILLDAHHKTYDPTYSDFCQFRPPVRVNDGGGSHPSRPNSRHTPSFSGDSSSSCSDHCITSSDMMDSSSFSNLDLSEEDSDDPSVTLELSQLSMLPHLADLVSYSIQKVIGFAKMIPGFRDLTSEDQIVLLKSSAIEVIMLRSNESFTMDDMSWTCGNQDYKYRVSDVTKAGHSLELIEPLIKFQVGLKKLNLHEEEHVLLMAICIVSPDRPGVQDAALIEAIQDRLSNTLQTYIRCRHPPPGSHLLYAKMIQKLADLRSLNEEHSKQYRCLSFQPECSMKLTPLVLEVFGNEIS
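VDR–SRC2-3 interaction, FP format. Cmpds 23 nl via pintool, brief spin, 2 h ambient incubation.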
PLK1 PBD inh: PLK1 (human) polo-box domain binding inhibition. Plk1 PBD binding of FITC phosphopeptide, fluorescence polarization. Potency, µM, hits mostly inhibitors. hit rate 2.8% among 360,000. AID 720504; note: series mostly up to about 57 µM; nearly all actives have a fitted effect of over 65% in size
Sfp PPTase inh: Sfp phosphopantetheinyl transferase inhibition | Potency, µM, hits mostly inhibitors | hit rate 3.5% among 310,000 | Biochemical Sfp PPTase activity, qHTS;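 note: the enzyme is Sfp with the accession as filed and its product quenches rhodamine fluorescence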
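Compounds were incubated with enzyme (final 15 nM) for 15 min at room temperature before substrate addition started the reaction. Fluorescence at 525 nm excitation, 598 nm emission was recorded immediately and after 30 minutes.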
12-LOX inh: ALOX12 (human) lipoxygenase inhibition; P18054; purified 12hLO, xylenol orange hydroperoxide absorbance; Potency, µM (titrated, usually from 108 µM), actives largely listed as inhibitors; hit rate 1.1% among 580,000
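Hydroperoxide product was detected by ferrous iron/xylenol orange as the 573 to 405 nm absorbance ratio. Arachidonic acid at 40 uM (final) was turned over for 30 min at room temperature by 150 nM human 12hLO, pH 7.0 Hepes buffer, after 15 min compound preincubation.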
Hits are given with their value; n = inactive; u = inconclusive; x = no result shown; ! = repeats disagree. Calls come from the whole dose curve; as a rule, active = well fitted curve in the direction sought with a large enough effect; inconclusive = small, poorly fitted or top-dose-only effect, or another doubt; inactive = no such curve, though single readings can be large; an effect the other way counts as inactive or inconclusive.

SMILES	VDR inh	PLK1 PBD inh	Sfp PPTase inh	12-LOX inh
CCOC(=O)c1c(NC(=O)COC(=O)Cn2c(C)nc3ccccc32)sc2c1CCCC2	n	n	32µM	n
COCC(=O)Nc1ccc(S(=O)(=O)NCC2CCCO2)cc1 (stereo not given)	n	n	n	n
O=C(Nc1ccc(CN2CCCCC2)cc1)Nc1ccc(Br)cc1Cl	n	n	79µM	n
COc1ccc(Cc2nc3ccc(C(=O)N(C)Cc4cc(C)[nH]n4)cc3o2)cc1OC	n	n	n	n
COc1cc(/C=N/Nc2nc3ccccc3[nH]2)ccc1O	n	n	11.2µM	u
COC1CN(c2cccc(F)c2)C12CCN(C(=O)CC(C)C)CC2 (stereo not given)	x	x	x	n
c1ccc(-c2nc3nc4ccccc4nc3n2Cc2ccco2)cc1	n	n	10µM	n
CCOC(=O)c1c(-c2ccc(C)cc2)csc1NC(=O)c1cc(=O)c2cc(C)ccc2o1	28µM	x	x	n
Cn1cnc(C(=O)N2CCC3(CC2)CC(N2CCN(c4ccccc4)CC2)CCO3)c1 (stereo not given)	x	x	x	n
Cc1ccc(S(=O)(=O)N2[C@@H](c3ccc(Cl)cc3)C(C(=O)O)=CC[C@H]2c2ccc(C(C)C)cc2)cc1	n	19µM	x	u
COc1ccc(C2c3c4c(n(C)c3CCN2C)CCN(C)C4c2ccc(OC)cc2)cc1 (stereo not given)	n	n	n	n
O=[N+]([O-])c1ccccc1/C=C/C=N/Nc1nc(N2CCCCC2)nc(N2CCCCC2)n1	u	26.7µM	u	u
CCn1c2ccccc2c2cc(/C=N/n3c(C)nnc3C)ccc21	n	n	50µM	n
N#CC(C(=O)C1CCCCC1)c1nc2ccccc2s1 (stereo not given)	x	x	x	n
CN(Cc1ccc(-c2ccccc2)cc1)Cc1ccc(C(F)(F)F)cc1	x	x	x	n
CCOc1ccc(C(=O)NCc2ccccc2OC)cc1	n	n	n	u
Cc1cc(C(=O)NCc2ccco2)c2ccccc2n1	n	n	n	n
CCC(=NCc1ccco1)c1c(C(F)(F)F)[nH]n(-c2nc3ccccc3s2)c1=O	n	n	n	u
CCn1c(SCc2nc3sc(C(=O)O)c(C)c3c(=O)[nH]2)nnc1-c1ccc(Cl)cc1	n	n	n	n
CCOC(=O)C1CCN(C(=O)CC(C)c2ccccc2)CC1 (stereo not given)	u	23.8µM	n	n
O=C(c1cnccn1)N1CCC[C@@]2(CCN(c3ncccn3)C2)C1	n	x	n	n
CCN1CCN(C(=S)c2ccc([N+](=O)[O-])cc2)CC1	71µM	12µM	13µM	n
CCN1C(=O)NC(c2ccccc2)C1=O (stereo not given)	n	n	x	n
C/C(=N/NC(=O)CNC(=O)C1COc2ccccc2O1)c1ccc2c(c1)OCCO2 (stereo not given)	n	n	n	n
CCOC(=O)c1c(NC(=S)N2CCOCC2)sc2c1CCN(C(=O)OCC)C2	u	n	50.1µM	u
SMILES	VDR inh	PLK1 PBD inh	Sfp PPTase inh	12-LOX inh
COCCN(CC1CCCN(C2Cc3ccccc3C2)C1)C(=O)CCC(F)(F)F (stereo not given)	n	n	n	u
Nc1nc(-c2ccccc2Cl)cs1	u	18.9µM	x	u
CC1=C(/C=C/C(C)=C/C=C/C(C)=C\C(=O)O)C(C)(C)CCC1	50µM!	u	n	u
Cc1ccc(CNC(=O)C(=O)NCC(c2ccco2)N2CCOCC2)cc1 (stereo not given)	n	n	n	n
CCC(=O)Nc1ccc2ccccc2c1	n	n	n	n
COc1ccc(NC(=O)c2ccc(NC(=O)CN3CCN(c4ccccc4O)CC3)cc2)cc1	x	n	x	n
CCOc1ccc(C(=S)N2CCCC2)c(OCC)c1	u	11.9µM	50.1µM	u
Fc1cccc(-c2nc(COc3ccccc3F)co2)c1	x	x	x	n
O=C1COc2ccc(C(=O)NC3CC3)cc2N1	n	n	n	n
CCOC(=O)CSC1=C(C#N)C(c2ccccc2)C(C(C)=O)=C(C)N1 (stereo not given)	n	n	79µM	n
COCc1n[nH]c(=S)n1Cc1ccc(Cl)cc1	x	x	x	16µM
CCOC(=O)c1ccc2nc(C)c3c(c2c1)OC(C)C3 (stereo not given)	n	n	n	n
O=c1cc(-c2ccccc2Cl)oc2c(NS(=O)(=O)c3cc(Cl)cc(Cl)c3O)ccc(O)c12	32µM	15µM	n	x
COc1ccc(CNC(=O)c2cccc3c(-c4cccc(C(N)=O)c4)coc23)cc1OC	x	n	x	n
CCCn1c(=O)c(C(=O)N/N=C/c2ccc(F)cc2)c(O)c2ccccc21	n	n	n	n
CN(C)Cc1ccccc1-c1cc(N(C)C)ncn1	n	x	n	39.8µM
CCOc1ccc(C2C(C(=O)c3ccc(C)o3)=C(O)C(=O)N2c2cc(C)on2)cc1OC (stereo not given)	n	n	n	25µM
CCOC(=O)C1=C(c2ccccc2)NC(N)=NC1c1ccc(OCc2ccc(C(=O)OC)cc2)cc1 (stereo not given)	n	n	79µM	u
COc1cccc(N2CCN(C(=O)c3cccc(N4C(=O)NC5CC4(C)Oc4c(OC)cccc45)c3)CC2)c1 (stereo not given)	n	n	n	n
S=C(Nc1ccc(Br)cc1Cl)N1CCCC1	n	n	n	n
COc1ccc(-c2cc(C)no2)cc1S(=O)(=O)N1CCCCC1	n	n	n	n
COc1cccc(C(C2=C(O)CC(C)(C)CC2=O)C2C(=O)CC(C)(C)CC2=O)c1 (stereo not given)	u	u	n	n
CC1CCc2[nH]c3ccc(C(=O)Nc4ccccc4F)cc3c2C1 (stereo not given)	x	x	x	n
CN(C)CCCNc1c2c(nc3ccccc13)CCC2	n	26.7µM	n	n
O=C(Cc1cccc(F)c1)N1CCC2(CCCCO2)CC1	x	x	x	n
SMILES	VDR inh	PLK1 PBD inh	Sfp PPTase inh	12-LOX inh
COc1ccccc1-c1ccc2ncnc(NCCN3CCOCC3)c2c1	u	x	n	n
NC(N)=N/N=C/c1ccccc1Cl	u	u	n	n
CN(C)C(=O)N1CCN(c2nc3ncccc3o2)CC1	x	x	x	n
CCOC(=O)c1ccc(NC(=O)Cn2c(-c3nonc3N)nc3ccccc32)cc1	u	21µM	n	n
Cc1ncsc1CN1C[C@@H](NC(=O)c2cccnc2)C[C@H]1CO	x	x	x	14µM
Cc1[nH]nc2c1C(=O)CCC2	n	7.5µM	n	n
COc1ccc(S(=O)(=O)/C(C#N)=C/Nc2cccc(OC)c2)cc1	n	n	n	n
COc1ccc(C2NC(=O)C(C#N)=C(S)N2c2ccc(C)cc2)cc1OC (stereo not given)	32µM	u	32µM	u
C/C(=N/NC(N)=S)c1ccccc1[N+](=O)[O-]	n	n	22.4µM	n
COc1ccc(C2(C(=O)NCCc3ccccc3)CCCC2)cc1	n	n	n	n
Cc1nc(C/C(=N\Nc2ccccc2)c2ccc(O)cc2O)cs1	n	n	18µM	u
Clc1ccccc1-c1nnc2sc(C3COc4ccccc4O3)nn12 (stereo not given)	u	u	18µM	n
COc1ccc(N(CC(=O)NC2CC3CCC2C3)S(=O)(=O)c2ccccc2)cc1OC (stereo not given)	n	n	n	u
CCCCCCCCCCOC(=O)Cn1c(COc2ccccc2OC)[n+](C)c2ccccc21	n	n	45µM	u
COc1ccc(-c2noc(-c3csc([C@@H]4O[C@H](CO)[C@H](O)[C@H](O)[C@H]4O)n3)n2)cc1OC	x	n	x	u
